Assay outcomes: PubChem, National Center for Advancing Translational Sciences (NCATS)
IL-1B inflam inh: inflammasome signaling inhibition, IL-1 beta readout | THP-1 LPS/ATP IL-1B secretion, AlphaLISA, 16 h; stronger effect = lower value | actives 4.7% (n = 360,000) | activity change, % at 57.5 µM | AID 743279; in the data active means activity change below about -50%; inconclusive means mostly about -30% to -49%
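THP-1 cells pretreated 1 hr with compounds (up to 57.5 uM final), then stimulated with LPS (250 ng/mL final) plus ATP (1.25 mM final); secreted IL-1B measured by AlphaLISA after 16 hr, decreased signal indicating inhibition.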
HT1080 IDH1KD tx: kills HT-1080 cells with IDH1 knockdown; Potency, µM (doses to about 46.1 µM), inactives show at the top dose activity, negative = toxicity, actives largely listed as cytotoxic; AID 686971; HT-1080 IDH1 knockdown viability, ATP luminescence, 48 h; actives 2% (n = 360,000);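 further: potency means the concentration at half of the fitted maximal effect; 0% = DMSO wells and -100% = cell-free medium wells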
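Cytotoxicity counter-line: IDH1KD HT-1080, 48 h, CellTiter-Glo. Curves classed by r2, magnitude and activity.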
TDP1 cell noCPT: qHTS for Inhibitors of human tyrosyl-DNA phosphodiesterase 1 (TDP1): qHTS in cells in absence of CPT | DT40 Tdp1-/- hTDP1 cells, no CPT, ATP luminescence, 48 h | Potency, µM (series often up to 46.2 µM), for the others: at the top dose activity change, negative = growth inhibition, usual class: inhibitors | actives 15% (n = 420,000) | AID 686978, 2013; further: potency means the concentration at half of the fitted maximal effect; nearly all actives have a fitted effect of over 55% in size
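Cells were dispensed at 400 per well, compounds added by pin tool, plates incubated ≥48 hr at 37 °C, then CellTiter-Glo added for 30 min at room temperature before luminescence reading. Line: DT40 Tdp1-/- complemented with hTDP1; camptothecin omitted.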
HT1080NT lethal: kills 2HG-producing HT-1080-NT fibrosarcoma cells | HT-1080-NT fibrosarcoma viability, CellTiter-Glo ATP luminescence, 48 h | Potency, µM (series often up to 46.1 µM), for the others: at the top dose activity, negative = less viability, hits mostly cytotoxic | actives 1.6% (n = 360,000);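 further: NT is the 2HG producing partner of a matched IDH1 knockdown line; potency means the concentration at half of the fitted maximal effect; 0% = DMSO-treated cells and -100% = media-only wells without cells; nearly all actives have a fitted effect of over 55% in size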
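HT-1080-NT; 750 cells/well; 5% FBS RPMI; 48 h compound, 37 degrees C; CellTiter-Glo luminescence; curve fitting and curve-class assignment.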
uPA generation: inhibitors of cell surface uPA generation | cell surface uPA generation assay, qHTS | Potency, µM (highest dose often 38.3 µM), inactives show at the top dose activity change, negative = inhibition, hits mostly inhibitors | actives 0.31% (n = 330,000) | AID 540303; active means well fitted inhibition curve with a large enough effect; inconclusive means small, poorly fitted or top-dose-only effect; inactive means no such curve, though single readings can be large or run the other way; tested in mouse RAW 264.7 cells; further: potency means the concentration at half of the fitted maximal effect; nearly all actives have a fitted effect of over 55% in size
DT40 TDP1 CPT: growth inhibition of DT40 Tdp1-/-;hTDP1 cells with camptothecin (screen for TDP1 inhibitors) | actives 12% (n = 420,000) | Potency, µM (titrated, usually from 46.2 µM), without a hit: at the highest dose activity change, negative = growth inhibition, most hits filed as inhibitors | chicken DT40 Tdp1-/-;hTDP1 cells + 20 nM CPT, ATP luminescence, 48 h; further: potency means the concentration at half of the fitted maximal effect; nearly all actives have a fitted effect of over 55% in size
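Cell growth measured by CellTiter-Glo luminescence after a minimum 48 h, 37 C compound exposure with 20 nM CPT in Tdp1-knockout DT40 cells stably expressing hTDP1, seeded 400/well; qHTS titration format.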
An asterisk follows results filed as active; u = inconclusive; x = no result given; [ ] = another dose, or the depositor's remark. Hits are enriched below; roughly 19% of the tested compounds scored in any of these assays. Unless noted, the call rests on the fitted dose curve; in most records, active means well fitted curve in the direction sought with a large enough effect; inconclusive means small, poorly fitted or top-dose-only effect, or another doubt; inactive means no such curve, though single readings can be large; an effect the other way counts as inactive or inconclusive. Unless noted, on the % scale 0 is the no-effect control and ±100 the full control effect.

SMILES | IL-1B inflam inh | HT1080 IDH1KD tx | TDP1 cell noCPT | HT1080NT lethal | uPA generation | DT40 TDP1 CPT
CCOC(=O)c1cc(-c2ccccc2)n(CCC(=O)N2CCN(c3ccccn3)CC2)c1C | -9 | -10% | 21µM* | -5% | 3% | 15µM*
Cc1ccc(S(=O)(=O)N2C[C@H]3[C@H]4C(=O)N(Cc5ccccc5)C(=O)[C@H]4CC(=O)[C@H]3[C@@H]2c2ccccc2)cc1 | 10 | 12% | u | 12% | x | u
CCN(CC)c1ccc(C=O)c(OC)c1 | -3 | 0% | -14% | -12% | 3% | 3%
CCCOc1ccc(N2C(=O)CC(NCCCN3CCC(C(N)=O)CC3)C2=O)cc1 (stereo not drawn) | -4 | 9% | u | 1% | 10% | 26µM*
c1ccc2[nH]c(CCCCc3nc4ccccc4[nH]3)nc2c1 | 13 | -7% | -15% | -13% | 17% | u
CC1CCCC(NC(=O)CSc2nnc(C(F)(F)F)n2C)C1C (stereo not drawn) | 1 | 0% | 16% | 2%[9.24 µM] | -18% | -22%
Cc1cccc(N2C(=O)C(Cl)=C(Nc3c(C)n(C)n(-c4ccccc4)c3=O)C2=O)c1C | 0 | 3% | u | -6% | 5% | u
CN1CCN(c2ccc3sc(-n4ccc5ccccc54)nc3c2)CC1 | -16 | u | 13µM* | u | x | 16µM*
O=C(Nc1cccc(C(F)(F)F)c1)c1sc(Cl)nc1C(F)(F)F | -103* | -5% | 10µM* | -2% | u | 16µM*
CCN(CC)P(=O)(Nc1ccccc1Br)c1ccc(N(C)C)cc1NC(=O)c1ccco1 (stereo not drawn) | -7 | -4% | 23µM* | 18% | 12% | 29µM*
COCCNC(=O)Cc1ccc(NC(=O)N2CCCCc3ccccc32)cc1 | x | x | -10% | x | x | 0%
CC(C)N(Cc1ccccc1)C(=O)C1CCCN(c2ncnc3onc(-c4ccc(F)cc4)c23)C1 (stereo not drawn) | x | x | 5.2µM* | x | x | 7.3µM*
Cc1ncc(C[n+]2csc(CCOC(=O)C34CC5CC(CC(C5)C3)C4)c2C)c(N)n1 | -1 | 10% | u | -16% | 6% | u
CCc1nc2c(OCc3ccccc3)cccn2c1N(C)C(=O)c1ccc2c(c1)OCO2 | -2 | 9% | u | 27% | x | u
C[C@@H](C(=O)Nc1ccc2ccccc2c1)[C@@H]1C[C@@]1(C)[C@@H](NC(=O)c1cnccn1)c1ccccc1 | -8 | -30% | u | -22% | 0% | 26µM*
Clc1cccc(/C(Cc2nc3ccccc3[nH]2)=N\Nc2ccccc2)c1 | -78* | u | u | u | 6% | u
CC1=C(c2ccc(C)cc2)S(=O)(=O)NC1=NCCCN1CCN(c2ccc(F)cc2)CC1 | x | x | 15µM* | x | x | 15µM*
Cc1ccc2nc(-c3ccc(F)cc3)c(Cc3ccccc3C(F)(F)F)n2c1 | 14 | u | u | u | x | u
CCCCc1ccc(NC(=O)COc2cccc3c(=O)n(C)ccc23)cc1 | x | x | 18µM* | x | x | 13µM*
COc1ccc(C(=O)NC2CCCN(Cc3ccccc3F)C2)c(OC)c1OC (stereo not drawn) | 11 | -6% | 5.2µM* | -5% | 2% | u
Cc1ccc(NC2=CC(=O)CC(C)(C)C2)c(N)c1 | -3 | -4% | -26% | -5% | -5% | -7%
CN(C)CCN(C(=O)CN1C(=O)c2ccccc2C1=O)c1nc2cc3c(cc2s1)OCO3 | -3 | -6% | u | -3% | 4% | -20%
COc1cc(SC)ccc1C(=O)Nc1ccc(Br)cn1 | -10 | 20% | 13µM* | 27% | u | u
CN(C)/C(=C\C(=O)c1ccccc1)C(=O)c1ccccc1 | -5 | 23% | -7% | 16% | 3% | -2%
CC(C)CN1CCC(=O)N(CCSc2ccc(Br)cc2)CC1 | 6 | 0% | u | -2% | -4% | 21µM*
SMILES | IL-1B inflam inh | HT1080 IDH1KD tx | TDP1 cell noCPT | HT1080NT lethal | uPA generation | DT40 TDP1 CPT
Cc1nnsc1C(=O)Nc1ccc(S(=O)(=O)N2CCCC(C)C2)cc1 (stereo not drawn) | u | -6% | u | -14% | 2% | u
COc1ccc(CN(CCC(c2ccc(F)cc2)C2CCOC(C)(C)C2)C(=O)c2ccco2)cc1 (stereo not drawn) | -103* | 26µM* | 16µM* | u | 5% | 21µM*
CC1CN(S(=O)(=O)c2cccc(C(=O)N3CCC(C(N)=O)CC3)c2)CC(C)O1 (stereo not drawn) | 7 | 13% | -5% | 4% | 2% | -22%
O=C(Nc1ccccc1)C(c1ccccc1)C1CCCC1 (stereo not drawn) | -91* | -3% | -22% | -7% | -13% | -6%
COc1ccc(NS(=O)(=O)c2ccc(C(=O)N3CCCCCC3)cc2)cc1 | -52* | -10% | 8.2µM* | 18µM* | -11% | 10µM*
COc1ccc(NC(=O)c2cc(-c3ccccc3)nc3c2cnn3C(C)C)cc1 | -70* | -17% | u | -1% | 8.9µM* | u
COc1cccc(COc2ccc3c(C)cc(=O)oc3c2)c1 | -29 | -20% | u | -15% | -7% | -14%
O=C(c1ccc2c(c1)N(Cc1cccc(Cl)c1)C(=O)c1ccccc1S2(=O)=O)N1CCC(Cc2ccccc2)CC1 | x | x | 4.1µM* | x | x | 4.1µM*
OC(c1ccc(F)c(F)c1)c1nc(-c2ccc(F)c(Cl)c2)cs1 (stereo not drawn) | -12 | u | -29% | -25% | x | u
CC(C)CCNC(=O)Cn1cc(S(=O)(=O)Cc2ccc(F)cc2)c2ccccc21 | x | x | u | x | x | 26µM*
CS(=O)(=O)N1CCc2cc(C(=O)Nc3ccc(O)cc3)ccc21 | 12 | -7% | 0% | -5% | -8% | 6%
Clc1ccccc1OCCSc1nnc(-c2cccs2)o1 | x | x | -22% | x | x | -4%
C=C1C=C(C(F)F)n2ncc(C(=O)NCc3ccc(OC)cc3)c2N1 | x | x | u | x | x | 11µM*
OCCCCNCc1cc(Br)ccc1OCc1ccccc1 | u | 1% | u | -1% | -13% | u
CC1=C(C(=O)N(C(C)C)C(C)C)CC(CC(=O)NC(c2ccccc2)c2ccccc2)C(=O)N1Cc1ccc(F)cc1 (stereo not drawn) | -3 | 2% | u | 5% | x | u
CSc1cccc(NC(=O)c2ccc(CN3CCc4ccccc4C3)cc2)c1 | -88* | u | -49% | -27% | -6% | u
